According to the supplement of paper PMC10849652:
Of roughly 8,800 targets only a part is listed; those with a hit were picked by preference. About 0.5% of all pairs of compound and target were hits. Unmarked numbers belong to inactive results.

Experiments:
Test in all cases: log2 fold change, soluble protein after heating vs DMSO (PISA); higher = thermal stabilisation; K562 lysate, 10 uM; active = over 0.2 and 3.5 SD of the protein, either way, in both replicates (recomputed)
alvocidib = compound: CN1CC[C@H](c2c(O)cc(O)c3c(=O)cc(-c4ccccc4Cl)oc23)[C@H](O)C1 [alvocidib]
Outline: (§1)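 Dounce homogenisation of K562 pellets in PBS pH 7.4 with 1 mM MgCl2 produced a crude extract, used at 1 mg/mL protein. Exposure to 10 μM compound lasted 30 min, and aliquots were then heated for 3 min across 48°C-58°C, pooled and brought to 0.5% NP-40 at 4°C. The supernatant after 21,000xg for 90 min was quantified by TMTpro 16plex LC-MS/MS with channel sums equalised. Duplicate values are given as log-two fold change in thermal stability relative to solvent controls.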

Tubastatin A = compound: CN1CCc2c(c3ccccc3n2Cc2ccc(C(=O)NO)cc2)C1 [Tubastatin A]
Outline: as §1

[1] = compound: CNC(=O)C1=CC=CC=C1NC2=NC(=NC=C2Cl)NC3=C(C=C(C=C3)N4CCOCC4)OC
Outline: as §1

defactinib = compound: CNC(=O)c1ccc(Nc2ncc(C(F)(F)F)c(NCc3nccnc3N(C)S(C)(=O)=O)n2)cc1 [defactinib]
Outline: as §1

[2] = compound: CNc1nc(-c2ccc3c(N)n[nH]c3c2)cc(N2C[C@@H](C(=O)NC3CCCCC3)CC[C@H]2C)n1
Outline: as §1

encorafenib = compound: COC(=O)N[C@@H](C)CNc1nccc(-c2cn(C(C)C)nc2-c2cc(Cl)cc(NS(C)(=O)=O)c2F)n1 [encorafenib]
Outline: as §1

[3] = compound: COC(=O)[C@H](CCSC)NC(=O)C1=C(C=C(C=C1)NC[C@H](CS)N)C2=CC=CC=C2
Outline: as §1

alisertib = compound: COc1cc(Nc2ncc3c(n2)-c2ccc(Cl)cc2C(c2c(F)cccc2OC)=NC3)ccc1C(=O)O [alisertib]
Outline: as §1

[4] = compound: COc1cc2nc(-c3cc(F)ccc3O)nc(N[C@@H]3CNC[C@H]3C(C)(C)O)c2cc1OC
Outline: as §1

gefitinib = compound: COc1cc2ncnc(Nc3ccc(F)c(Cl)c3)c2cc1OCCCN1CCOCC1 [gefitinib]
Outline: as §1

lapatinib = compound: CS(=O)(=O)CCNCc1ccc(-c2ccc3ncnc(Nc4ccc(OCc5cccc(F)c5)c(Cl)c4)c3c2)o1 [lapatinib]
Outline: as §1

pictilisib = compound: CS(=O)(=O)N1CCN(Cc2cc3nc(-c4cccc5[nH]ncc45)nc(N4CCOCC4)c3s2)CC1 [pictilisib]
Outline: as §1

crizotinib = compound: C[C@@H](Oc1cc(-c2cnn(C3CCNCC3)c2)cnc1N)c1c(Cl)ccc(F)c1Cl [crizotinib]
Outline: as §1

[5] = compound: C[C@H](C1=CC=C(C=C1)C(=O)NC2=C3C=CNC3=NC=C2)N
Outline: as §1

duvelisib = compound: C[C@H](Nc1ncnc2nc[nH]c12)c1cc2cccc(Cl)c2c(=O)n1-c1ccccc1 [duvelisib]
Outline: as §1

gandotinib = compound: Cc1cc(Nc2cc(CN3CCOCC3)c3nc(C)c(Cc4ccc(Cl)cc4F)n3n2)n[nH]1 [gandotinib]
Outline: as §1

tozasertib = compound: Cc1cc(Nc2cc(N3CCN(C)CC3)nc(Sc3ccc(NC(=O)C4CC4)cc3)n2)n[nH]1 [tozasertib]
Outline: as §1

doramapimod = compound: Cc1ccc(-n2nc(C(C)(C)C)cc2NC(=O)Nc2ccc(OCCN3CCOCC3)c3ccccc23)cc1 [doramapimod]
Outline: as §1

bafetinib = compound: Cc1ccc(NC(=O)c2ccc(CN3CC[C@H](N(C)C)C3)c(C(F)(F)F)c2)cc1Nc1nccc(-c2cncnc2)n1 [bafetinib]
Outline: as §1

[6] = compound: Cc1cccc(CC(=O)N2CCc3c2ccc(-c2cn(C)c4ncnc(N)c24)c3F)n1
Outline: as §1

Sequence of UniProt Q15418 (Q15418 whole entry, looked up): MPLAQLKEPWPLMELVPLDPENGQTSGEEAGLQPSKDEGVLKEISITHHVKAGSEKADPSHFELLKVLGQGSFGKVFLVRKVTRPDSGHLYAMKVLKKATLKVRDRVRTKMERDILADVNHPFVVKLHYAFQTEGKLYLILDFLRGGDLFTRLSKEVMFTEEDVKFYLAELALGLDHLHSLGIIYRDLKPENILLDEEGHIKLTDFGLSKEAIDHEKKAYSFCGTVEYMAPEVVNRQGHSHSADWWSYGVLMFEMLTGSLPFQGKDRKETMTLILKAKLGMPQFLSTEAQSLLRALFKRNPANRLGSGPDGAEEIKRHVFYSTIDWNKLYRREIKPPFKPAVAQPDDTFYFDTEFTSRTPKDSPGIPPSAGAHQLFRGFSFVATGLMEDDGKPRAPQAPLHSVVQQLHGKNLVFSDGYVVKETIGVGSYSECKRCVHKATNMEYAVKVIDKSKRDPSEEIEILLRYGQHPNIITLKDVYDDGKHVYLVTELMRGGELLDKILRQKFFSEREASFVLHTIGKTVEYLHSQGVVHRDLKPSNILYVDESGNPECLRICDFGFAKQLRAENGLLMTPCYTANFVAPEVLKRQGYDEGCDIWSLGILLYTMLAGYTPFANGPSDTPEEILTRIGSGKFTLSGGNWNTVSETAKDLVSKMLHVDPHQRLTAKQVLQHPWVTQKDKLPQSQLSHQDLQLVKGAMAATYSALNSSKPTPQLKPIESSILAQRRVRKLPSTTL
Sequence of UniProt Q4ADV7 (Q4ADV7 whole entry, looked up): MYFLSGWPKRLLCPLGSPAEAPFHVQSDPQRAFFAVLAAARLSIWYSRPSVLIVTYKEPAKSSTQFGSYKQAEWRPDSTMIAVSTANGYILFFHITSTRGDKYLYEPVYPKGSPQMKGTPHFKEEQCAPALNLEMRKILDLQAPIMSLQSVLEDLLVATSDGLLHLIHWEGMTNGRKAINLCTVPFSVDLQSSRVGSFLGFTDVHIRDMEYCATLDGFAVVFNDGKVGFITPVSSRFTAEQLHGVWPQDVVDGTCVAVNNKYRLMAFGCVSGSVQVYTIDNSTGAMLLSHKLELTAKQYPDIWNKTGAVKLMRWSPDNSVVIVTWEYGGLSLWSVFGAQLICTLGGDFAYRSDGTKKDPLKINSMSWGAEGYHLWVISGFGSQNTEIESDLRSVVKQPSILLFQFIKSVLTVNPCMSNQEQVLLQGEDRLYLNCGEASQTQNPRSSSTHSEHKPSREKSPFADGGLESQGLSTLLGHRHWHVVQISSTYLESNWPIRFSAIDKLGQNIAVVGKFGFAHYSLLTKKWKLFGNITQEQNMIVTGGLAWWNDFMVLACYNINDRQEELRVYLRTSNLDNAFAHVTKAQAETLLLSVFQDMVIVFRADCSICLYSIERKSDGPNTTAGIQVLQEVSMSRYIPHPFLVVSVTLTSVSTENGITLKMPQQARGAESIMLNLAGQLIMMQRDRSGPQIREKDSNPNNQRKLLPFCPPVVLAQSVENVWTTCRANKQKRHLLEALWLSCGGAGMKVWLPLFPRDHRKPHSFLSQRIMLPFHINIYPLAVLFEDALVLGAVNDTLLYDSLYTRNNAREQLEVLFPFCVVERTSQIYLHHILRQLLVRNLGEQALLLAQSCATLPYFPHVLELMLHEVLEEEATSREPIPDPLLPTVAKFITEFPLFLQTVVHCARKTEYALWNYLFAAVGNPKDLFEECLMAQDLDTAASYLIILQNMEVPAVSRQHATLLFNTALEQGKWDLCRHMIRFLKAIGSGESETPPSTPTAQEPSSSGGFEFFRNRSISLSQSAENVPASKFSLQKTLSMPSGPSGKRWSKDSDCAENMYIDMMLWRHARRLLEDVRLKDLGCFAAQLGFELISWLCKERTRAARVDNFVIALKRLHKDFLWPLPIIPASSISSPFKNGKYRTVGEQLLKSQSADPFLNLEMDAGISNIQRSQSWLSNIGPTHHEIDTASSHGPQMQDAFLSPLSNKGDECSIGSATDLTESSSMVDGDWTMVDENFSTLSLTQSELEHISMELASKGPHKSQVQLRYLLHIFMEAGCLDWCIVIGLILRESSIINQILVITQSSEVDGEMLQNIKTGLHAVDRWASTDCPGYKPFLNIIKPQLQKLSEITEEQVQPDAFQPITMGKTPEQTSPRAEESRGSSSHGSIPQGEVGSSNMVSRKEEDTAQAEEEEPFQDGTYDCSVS
Sequence of UniProt O95248 (O95248 whole entry, looked up): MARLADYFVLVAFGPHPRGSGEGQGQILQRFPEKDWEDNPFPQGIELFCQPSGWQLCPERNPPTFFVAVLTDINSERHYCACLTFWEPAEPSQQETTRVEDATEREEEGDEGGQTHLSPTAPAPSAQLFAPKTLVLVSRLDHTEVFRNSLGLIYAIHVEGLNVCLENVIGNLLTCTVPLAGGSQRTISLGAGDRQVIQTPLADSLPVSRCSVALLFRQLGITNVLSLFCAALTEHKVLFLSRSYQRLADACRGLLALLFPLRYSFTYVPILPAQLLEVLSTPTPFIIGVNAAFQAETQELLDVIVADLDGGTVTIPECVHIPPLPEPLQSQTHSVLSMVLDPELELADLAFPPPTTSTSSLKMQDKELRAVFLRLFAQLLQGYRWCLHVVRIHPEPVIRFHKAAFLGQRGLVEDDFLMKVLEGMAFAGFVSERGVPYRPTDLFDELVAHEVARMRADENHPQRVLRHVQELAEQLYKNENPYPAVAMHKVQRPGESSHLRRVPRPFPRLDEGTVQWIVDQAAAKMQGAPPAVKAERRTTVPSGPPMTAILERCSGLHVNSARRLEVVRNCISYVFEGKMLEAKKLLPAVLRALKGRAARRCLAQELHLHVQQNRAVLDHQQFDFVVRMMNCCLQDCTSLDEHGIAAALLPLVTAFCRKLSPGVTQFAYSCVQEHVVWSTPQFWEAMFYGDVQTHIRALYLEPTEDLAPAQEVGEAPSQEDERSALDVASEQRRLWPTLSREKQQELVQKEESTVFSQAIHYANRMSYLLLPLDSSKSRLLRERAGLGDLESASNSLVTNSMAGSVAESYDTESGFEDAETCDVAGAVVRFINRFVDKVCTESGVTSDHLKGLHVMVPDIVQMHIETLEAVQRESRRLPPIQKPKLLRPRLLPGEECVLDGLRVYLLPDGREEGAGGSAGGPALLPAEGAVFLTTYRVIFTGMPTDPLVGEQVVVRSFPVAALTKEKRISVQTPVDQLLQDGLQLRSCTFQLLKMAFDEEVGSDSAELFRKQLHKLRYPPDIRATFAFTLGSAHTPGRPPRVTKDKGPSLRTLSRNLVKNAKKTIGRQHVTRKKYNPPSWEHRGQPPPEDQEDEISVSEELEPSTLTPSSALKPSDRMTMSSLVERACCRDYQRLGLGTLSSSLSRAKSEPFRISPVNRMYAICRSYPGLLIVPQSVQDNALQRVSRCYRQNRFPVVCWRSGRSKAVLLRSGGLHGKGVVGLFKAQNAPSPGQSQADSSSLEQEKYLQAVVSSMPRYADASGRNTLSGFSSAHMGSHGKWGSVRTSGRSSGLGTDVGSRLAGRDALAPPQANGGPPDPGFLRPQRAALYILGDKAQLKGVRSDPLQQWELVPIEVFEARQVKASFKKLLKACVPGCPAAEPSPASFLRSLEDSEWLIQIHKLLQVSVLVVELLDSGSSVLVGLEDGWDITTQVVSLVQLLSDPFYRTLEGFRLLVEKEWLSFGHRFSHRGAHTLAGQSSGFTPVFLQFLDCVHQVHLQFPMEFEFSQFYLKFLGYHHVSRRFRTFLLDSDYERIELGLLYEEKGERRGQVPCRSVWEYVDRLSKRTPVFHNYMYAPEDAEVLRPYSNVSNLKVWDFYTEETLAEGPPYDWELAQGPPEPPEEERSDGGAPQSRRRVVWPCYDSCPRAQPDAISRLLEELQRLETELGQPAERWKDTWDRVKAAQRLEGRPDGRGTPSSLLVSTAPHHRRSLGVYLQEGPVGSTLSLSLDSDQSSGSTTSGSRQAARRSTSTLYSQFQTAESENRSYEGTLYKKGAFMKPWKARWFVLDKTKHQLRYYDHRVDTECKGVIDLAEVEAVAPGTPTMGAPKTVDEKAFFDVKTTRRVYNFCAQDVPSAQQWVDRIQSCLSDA
Sequence of UniProt P35250 (P35250 whole entry, looked up): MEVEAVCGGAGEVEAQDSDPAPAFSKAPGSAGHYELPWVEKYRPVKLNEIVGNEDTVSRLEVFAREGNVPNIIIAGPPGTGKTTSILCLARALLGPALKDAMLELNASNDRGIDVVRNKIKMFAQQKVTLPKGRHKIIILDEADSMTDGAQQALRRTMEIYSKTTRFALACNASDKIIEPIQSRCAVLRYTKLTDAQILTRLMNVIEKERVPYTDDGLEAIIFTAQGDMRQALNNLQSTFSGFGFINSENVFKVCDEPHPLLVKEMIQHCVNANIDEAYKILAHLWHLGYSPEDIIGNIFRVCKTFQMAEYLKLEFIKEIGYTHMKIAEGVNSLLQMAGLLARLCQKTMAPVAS
Sequence of UniProt Q15287 (Q15287 whole entry, looked up): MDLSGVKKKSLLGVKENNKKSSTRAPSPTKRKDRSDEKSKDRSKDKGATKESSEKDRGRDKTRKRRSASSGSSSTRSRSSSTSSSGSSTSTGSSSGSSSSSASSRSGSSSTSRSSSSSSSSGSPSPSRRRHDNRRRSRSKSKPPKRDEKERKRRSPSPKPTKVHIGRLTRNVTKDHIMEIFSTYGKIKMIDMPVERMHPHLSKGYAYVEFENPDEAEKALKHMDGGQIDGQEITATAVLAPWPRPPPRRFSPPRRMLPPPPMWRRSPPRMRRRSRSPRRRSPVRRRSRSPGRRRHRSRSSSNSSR

Target | log2 fold change (alvocidib) | log2 fold change (Tubastatin A) | log2 fold change [1] | log2 fold change (defactinib) | log2 fold change [2] | log2 fold change (encorafenib) | log2 fold change [3] | log2 fold change (alisertib) | log2 fold change [4] | log2 fold change (gefitinib) | log2 fold change (lapatinib) | log2 fold change (pictilisib) | log2 fold change (crizotinib) | log2 fold change [5] | log2 fold change (duvelisib) | log2 fold change (gandotinib) | log2 fold change (tozasertib) | log2 fold change (doramapimod) | log2 fold change (bafetinib) | log2 fold change [6]
RPS6KA1 (UniProt Q15418) | 0.447 (active) | -0.194 | 0.758 (active) | 0.236 | -0.007 | -0.121 | -0.002 | 0.012 | 0.165 | -0.007 | -0.067 | 0.08 | -0.043 | 0.007 | 0.008 | 0.05 | 0.165 | -0.039 | -0.135 | -0.172
RPS26P11 (UniProt Q5JNZ5) | -0.216 | 0.038 | -0.064 | 0.011 | 0.02 | 0.007 | 0.006 | -0.006 | -0.032 | -0.056 | 0.024 | -0.008 | -0.085 | -0.484 (active) | 0.076 | 0.147 | -0.055 | 0.021 | -0.072 | 0.24 (active)
RIC1 (UniProt Q4ADV7) | 0.014 | -0.051 | 0.029 | -0.12 | 0.02 | 0.037 | -0.13 | 0.017 | -0.073 | 0.024 | 0.016 | -0.02 | -0.06 | -0.032 | -0.048 | -0.092 | 0.01 | 0.026 | 0.3 (active) | 0.108
SBF1 isoform 4 (UniProt O95248) | 0.005 | 0.074 | -0.054 | 0.022 | -0.099 | -0.004 | -0.009 | 0.238 | 0.008 | 0.062 | -0.029 | -0.075 | 0.088 | 0.07 | -0.039 | -0.066 | 0 | -0.004 | -0.061 | 0.006
RBM8A (UniProt Q9Y5S9) | 0.086 | 0.024 | -0.024 | 0.017 | -0.256 | 0.002 | -0.069 | 0 | -0.062 | -0.024 | 0.01 | 0.017 | 0.135 | 0.277 (active) | -0.014 | -0.209 | 0.06 | -0.038 | -0.017 | -0.2
RPL28 (UniProt P46779) | 0.03 | 0.006 | -0.009 | -0.018 | 0.036 | 0.012 | -0.014 | 0.011 | -0.005 | -0.058 | 0.01 | 0.047 | 0.043 | 0.234 | 0.018 | -0.098 | -0.018 | -0.046 | 0.056 | -0.059
RFC2 (UniProt P35250) | -0.025 | -0.21 | -0.012 | 0.023 | -0.055 | 0.042 | 0.113 | 0.014 | 0.005 | 0.007 | -0.004 | 0.015 | -0.046 | -0.025 | 0.025 | -0.007 | 0.005 | 0.042 | -0.074 | 0.041
RNPS1 (UniProt Q15287) | -0.043 | 0.102 | 0.02 | -0.009 | 0.029 | 0.069 | 0.01 | 0.02 | 0.01 | 0.006 | 0.025 | 0.044 | 0.254 (active) | -0.02 | 0.038 | 0 | 0.042 | -0.057 | -0.009 | -0.001
